Records with an inconclusive call do not appear. Activity calls are given as the source filed them. Unless noted, calls follow the shape of the dose curve; as a rule, active = well fitted curve in either direction with a large enough effect (not every such curve was filed as active); inconclusive = small, poorly fitted or top-dose-only effect, or another doubt; inactive = flat fitted curve, though single readings scatter.
How the values were obtained:
[1] = target: Lysosomal acid glucosylceramidase (Homo sapiens) (UniProt P04062); assay: Glucocerebrosidase-p2 (AID 348; in the data active = potency below about 10 µM; also: potency is read from the fitted curve at half-maximal effect); details: purified GBA, blue fluorogenic substrate, 40 min
Sequence of Lysosomal acid glucosylceramidase (Homo sapiens) (P04062 whole entry, looked up): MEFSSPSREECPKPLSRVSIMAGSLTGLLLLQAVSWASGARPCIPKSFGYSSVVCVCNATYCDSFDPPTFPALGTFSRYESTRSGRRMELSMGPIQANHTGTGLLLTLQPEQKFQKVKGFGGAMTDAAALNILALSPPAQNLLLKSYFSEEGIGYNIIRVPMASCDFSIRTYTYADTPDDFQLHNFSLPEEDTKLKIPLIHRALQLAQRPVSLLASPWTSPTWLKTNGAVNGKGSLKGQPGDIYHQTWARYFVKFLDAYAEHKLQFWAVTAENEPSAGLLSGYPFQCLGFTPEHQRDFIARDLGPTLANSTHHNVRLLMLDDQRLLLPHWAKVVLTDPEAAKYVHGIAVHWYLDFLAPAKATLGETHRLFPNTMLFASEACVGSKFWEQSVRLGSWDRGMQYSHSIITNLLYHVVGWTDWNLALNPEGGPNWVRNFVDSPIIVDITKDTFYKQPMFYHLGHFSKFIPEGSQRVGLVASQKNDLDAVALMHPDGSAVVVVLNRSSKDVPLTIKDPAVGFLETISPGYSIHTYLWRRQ
Summary of the method: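 Compounds titrated from 0.6 nM upwards against 0.2 nM enzyme in pH 5.9 citric acid/KH2PO4, taurocholate, tween-20; blue fluorogenic substrate 80 uM, 40 min room temperature, stopped and read Ex 365/Em 440 for AC50.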

[2] = AP1 Signaling Pathway (AID 357); details: ME-180 AP-1-bla reporter, EGF-induced, beta-lactamase ratio, 5 h; at 7.69 µM (top of the series) unless noted;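 also: ME-180 reporter cells stimulated with EGF at its EC50 level; % is scaled to controls: 0 for no effect and ±100 for the full control effect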
Summary of the method: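 Read-out was the 460nm/530nm emission ratio (excitation 405nm) after CCF4 loading for 2.5 hours at room temperature. Cells carried an AP-1-driven beta-lactamase reporter, were stimulated with EC50 EGF plus compound for 5 hours, and AC50 values came from titrations.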

[3] = NFAT Signaling Pathway (AID 444); details: Jurkat NFAT-bla M1, carbachol, beta-lactamase ratio, 5 h; at 7.69 µM (top of the series) unless noted;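 also: carbachol stimulus at about its EC50 of 1 µM final; % is scaled to controls: 0 for no effect and ±100 for the full control effect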
Summary of the method: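 Jurkat cells carrying an NFAT-driven β-lactamase reporter and co-transfected muscarinic M1 receptor were treated with compound plus carbachol (1 uM final, an EC50 level) for 5 h at 37 °C. CCF4 loading followed for 1 h at RT; 460/530 nm ratio gave %activity.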

[4] = Stat Signaling Pathway (AID 446); details: ME-180 SIE beta-lactamase reporter, IL-6 stimulated, 5 h; at 7.69 µM (top of the series) unless noted;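 also: ME-180 cervical cancer cells given 40 pM IL-6 alongside compound; SIE-controlled beta-lactamase reporter measured as 460/530 nm FRET emission ratio; % is scaled to controls: 0 for no effect and ±100 for the full control effect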
Summary of the method: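 ME-180 SIE-bla cells; overnight plating; cpd + IL-6 40 pM, 5 h, 37 C; LiveBLAzer 2.5 h RT; 460/530 nm emission ratio. Normalized to 300 pM IL-6 and 125 nM JAK inhibitor controls.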

[5] = target: Glucocorticoid receptor (Homo sapiens) (UniProt P04150); assay: GR-GFP Redistribution (AID 450;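 active = compounds whose dose series gives a full or clear partial fitted curve of increased nuclear translocation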; also: potency is read from the fitted curve at half-maximal effect); details: U2OS GR-GFP nuclear translocation, laser cytometry, 2 h
Sequence of Glucocorticoid receptor (Homo sapiens) (P04150 whole entry, looked up, the tested form may be a part): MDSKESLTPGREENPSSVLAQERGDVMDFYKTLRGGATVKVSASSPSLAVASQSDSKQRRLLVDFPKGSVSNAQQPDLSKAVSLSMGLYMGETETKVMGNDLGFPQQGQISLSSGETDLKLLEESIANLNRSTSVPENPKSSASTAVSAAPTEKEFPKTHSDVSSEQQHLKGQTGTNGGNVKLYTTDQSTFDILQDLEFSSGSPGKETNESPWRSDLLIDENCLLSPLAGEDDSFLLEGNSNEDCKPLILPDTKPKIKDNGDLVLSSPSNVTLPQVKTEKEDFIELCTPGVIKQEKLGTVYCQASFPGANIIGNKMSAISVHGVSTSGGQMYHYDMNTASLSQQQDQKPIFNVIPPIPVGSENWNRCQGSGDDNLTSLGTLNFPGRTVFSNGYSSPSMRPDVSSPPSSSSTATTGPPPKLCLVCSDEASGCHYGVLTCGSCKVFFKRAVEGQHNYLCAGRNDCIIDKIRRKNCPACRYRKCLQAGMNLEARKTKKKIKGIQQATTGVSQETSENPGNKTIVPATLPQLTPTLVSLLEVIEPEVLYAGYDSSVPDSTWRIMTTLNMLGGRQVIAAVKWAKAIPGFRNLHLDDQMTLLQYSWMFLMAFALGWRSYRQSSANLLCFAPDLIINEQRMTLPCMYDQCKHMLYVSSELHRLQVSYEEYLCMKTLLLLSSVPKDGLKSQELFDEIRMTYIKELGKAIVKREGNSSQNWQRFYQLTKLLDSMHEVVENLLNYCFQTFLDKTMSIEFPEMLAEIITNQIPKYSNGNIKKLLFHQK

[6] = target: Glucocorticoid receptor (Homo sapiens) (UniProt P04150); assay: GR-EFC Redistribution (AID 451; calls by dose curve; also: potency is read from the fitted curve at half-maximal effect); details: CHO-K1 GR-EFC translocation, beta-gal luminescence, 2 h
Summary of the method: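 CHO-K1 cells stably expressing nuclear-localized β-gal enzyme acceptor and GR fused C-terminally to the enzyme donor fragment; ligand-driven nuclear translocation restores β-gal by complementation. Compounds titrated up to 46 uM final, 2 h at 37 °C; luminescence read.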

[7] = target: Mitogen-activated protein kinase 10 (Mus musculus) (UniProt Q61831); assay: JNK3 AlphaScreen Assay (AID 530); details: JNK3 lysate, c-Jun phosphorylation; series mostly up to 57.1 µM;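 also: kinase came from lysate of stimulated human HepG2 cells; signal reports phosphorylation of biotinylated GST-cJun 1-79 at Ser73 with 10 µM ATP; % is scaled to controls: 0 for no effect and ±100 for the full control effect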
Summary of the method: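 JNK3 came from HepG2 lysates pre-activated with IL-1beta and TNF-alpha and phosphorylated biotinylated GST-cJun (1-79) at 10 uM ATP, pH 7.6, room temperature. Compounds were titrated. AlphaScreen signal used anti-phospho-cJun (Ser73) antibody.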

[8] = target: 3',5'-cyclic-AMP phosphodiesterase 4B (Homo sapiens) (UniProt Q07343); assay: qHTS Assay for Inhibitors of PDE-IV (AID 607; active = well fitted activation curve with a large enough effect in the main read-out, with a control signal flat, not every such curve was filed as active; also: % of control where 0% means no effect); details: HEK293 ACTOne CNG channel cells, membrane potential fluorescence; series mostly up to 22.9 µM
Sequence of 3',5'-cyclic-AMP phosphodiesterase 4B (Homo sapiens) (Q07343 whole entry, looked up): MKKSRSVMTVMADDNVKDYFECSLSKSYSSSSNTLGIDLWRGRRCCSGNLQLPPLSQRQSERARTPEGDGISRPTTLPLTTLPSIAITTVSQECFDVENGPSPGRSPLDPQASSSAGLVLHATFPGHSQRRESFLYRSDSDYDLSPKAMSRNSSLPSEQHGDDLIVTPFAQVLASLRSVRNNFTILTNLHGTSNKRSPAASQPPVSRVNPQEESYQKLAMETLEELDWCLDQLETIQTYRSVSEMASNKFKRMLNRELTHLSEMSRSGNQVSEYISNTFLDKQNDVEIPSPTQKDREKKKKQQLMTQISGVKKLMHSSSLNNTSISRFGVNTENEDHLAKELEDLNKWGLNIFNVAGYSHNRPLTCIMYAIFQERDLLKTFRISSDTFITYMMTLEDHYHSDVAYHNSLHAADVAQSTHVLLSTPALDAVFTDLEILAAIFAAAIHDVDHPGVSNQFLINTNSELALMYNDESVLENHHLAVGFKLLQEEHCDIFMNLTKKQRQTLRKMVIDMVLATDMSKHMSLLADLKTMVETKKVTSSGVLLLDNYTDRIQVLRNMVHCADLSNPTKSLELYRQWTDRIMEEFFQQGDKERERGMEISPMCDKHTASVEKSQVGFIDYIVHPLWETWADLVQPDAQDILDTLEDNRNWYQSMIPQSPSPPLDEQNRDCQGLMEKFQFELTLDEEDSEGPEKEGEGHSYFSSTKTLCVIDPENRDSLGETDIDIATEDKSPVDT
Summary of the method: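 ACTOne HEK293 cells carry a modified cAMP-gated CNG channel and express endogenous PDE4; plated 1000 cells/well, compounds up to 22.9 uM final. Membrane-potential dye fluorescence (ex 535/em 590) was read; parental cells received 10 uM forskolin + 100 uM RO 20-1724.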

[9] = target: Cytochrome P450 3A4 (Homo sapiens) (UniProt P08684); assay: qHTS Assay for Inhibitors and Substrates of Cytochrome P450 3A4 (AID 884; active = well fitted curve in the direction sought with a large enough effect; an effect the other way counts as inactive or inconclusive; also: potency is read from the fitted curve at half-maximal effect; nearly all actives have a fitted effect of over 50% in size); details: recombinant CYP3A4, Luciferin-PPXE luminescence; series mostly up to 57.1 µM
Sequence of Cytochrome P450 3A4 (Homo sapiens) (P08684 whole entry, looked up): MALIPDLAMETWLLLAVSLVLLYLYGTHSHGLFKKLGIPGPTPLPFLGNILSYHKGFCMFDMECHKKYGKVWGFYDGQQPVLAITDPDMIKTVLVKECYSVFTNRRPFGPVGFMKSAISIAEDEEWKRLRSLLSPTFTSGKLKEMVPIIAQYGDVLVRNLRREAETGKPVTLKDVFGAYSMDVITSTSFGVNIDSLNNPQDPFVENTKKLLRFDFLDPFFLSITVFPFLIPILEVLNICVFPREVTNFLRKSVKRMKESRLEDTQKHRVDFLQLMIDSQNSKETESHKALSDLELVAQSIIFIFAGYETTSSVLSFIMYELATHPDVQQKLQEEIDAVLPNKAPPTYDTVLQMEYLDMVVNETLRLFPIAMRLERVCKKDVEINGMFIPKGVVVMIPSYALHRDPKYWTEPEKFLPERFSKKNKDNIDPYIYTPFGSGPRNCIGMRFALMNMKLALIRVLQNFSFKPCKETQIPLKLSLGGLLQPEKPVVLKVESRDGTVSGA
Summary of the method: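 20 nM human CYP3A4 with 25 uM Luciferin-PPXE (at KM) in 200 mM KPO4, preincubated 10 min with compound; NADPH regeneration started a 60 min RT reaction. Luciferin detected by luminescence, normalized to 57 uM ketoconazole as full inhibition.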

[10] = target: Cytochrome P450 3A4 (Homo sapiens) (UniProt P08684); assay: qHTS Assay for Activators of Cytochrome P450 3A4 (AID 885; active = well fitted curve in the direction sought with a large enough effect; an effect the other way counts as inactive or inconclusive; also: nearly all actives have a fitted effect of over 65% in size); details: recombinant CYP3A4, Luciferin-PPXE luminescence, 60 min; series mostly up to 57.1 µM
Summary of the method: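 20nM CYP3A4 + 25uM Luciferin-PPXE (=KM), 200mM KPO4; cpd 10 min RT; NADPH regen, 60 min RT; stop w/ detection buffer, 20 min; luminescence. Normalized to 57 uM ketoconazole.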

[11] = target: Dual specificity protein kinase CLK4 (Homo sapiens) (UniProt Q9HAZ1); assay: qHTS Assay for Inhibitors of CDC-like Kinase 4 (ADP-FP Assay) (AID 1795; active = well fitted curve in the direction sought with a large enough effect; an effect the other way counts as inactive or inconclusive; also: % is scaled to controls: 0 for no effect and ±100 for the full control effect; nearly all actives have a fitted effect of over 60% in size); details: Transcreener ADP fluorescence polarization; series mostly up to 50 µM
Summary of the method: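 Recombinant human Clk4 (6.25 nM) phosphorylated RS repeat peptide (100 uM) with 1 uM ATP in Tris pH 7.5/MgCl2/EGTA/DTT/Triton buffer for one hour. ADP was quantified by Transcreener competitive fluorescence polarization against an ADP calibration curve.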

[12] = target: Ubiquitin carboxyl-terminal hydrolase 1 (Homo sapiens) (UniProt O94782); assay: Inhibitors of USP1/UAF1: Pilot qHTS (AID 504865; active = well fitted curve in the direction sought with a large enough effect; an effect the other way counts as inactive or inconclusive;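 also: rhodamine fluorescence freed from ubiquitin-rhodamine substrate followed over time; top concentration of the series differs between compounds; % is scaled to controls: 0 for no effect and ±100 for the full control effect; nearly all actives have a fitted effect of over 35% in size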); details: purified USP1/UAF1, Ub-rhodamine cleavage fluorescence; series mostly up to 54.9 µM
Sequence of Ubiquitin carboxyl-terminal hydrolase 1 (Homo sapiens) (O94782 whole entry, looked up): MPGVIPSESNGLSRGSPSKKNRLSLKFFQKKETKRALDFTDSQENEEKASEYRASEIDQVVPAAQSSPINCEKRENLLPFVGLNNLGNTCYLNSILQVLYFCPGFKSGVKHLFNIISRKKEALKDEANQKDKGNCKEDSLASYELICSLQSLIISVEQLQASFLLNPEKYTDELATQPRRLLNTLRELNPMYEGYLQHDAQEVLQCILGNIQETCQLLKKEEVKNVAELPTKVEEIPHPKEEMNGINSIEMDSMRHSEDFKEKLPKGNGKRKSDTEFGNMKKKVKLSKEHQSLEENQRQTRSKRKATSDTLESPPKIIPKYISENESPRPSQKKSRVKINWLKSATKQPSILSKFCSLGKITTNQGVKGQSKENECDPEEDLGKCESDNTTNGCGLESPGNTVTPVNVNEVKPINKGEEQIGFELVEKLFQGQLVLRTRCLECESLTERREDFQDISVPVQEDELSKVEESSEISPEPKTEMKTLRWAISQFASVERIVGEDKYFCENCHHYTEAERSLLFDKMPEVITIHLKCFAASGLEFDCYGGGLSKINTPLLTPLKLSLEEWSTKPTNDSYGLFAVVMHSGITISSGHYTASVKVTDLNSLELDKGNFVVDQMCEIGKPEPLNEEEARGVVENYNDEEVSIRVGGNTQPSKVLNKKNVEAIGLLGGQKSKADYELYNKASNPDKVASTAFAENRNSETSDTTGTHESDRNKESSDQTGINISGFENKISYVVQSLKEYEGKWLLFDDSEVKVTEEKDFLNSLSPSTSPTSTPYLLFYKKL
Summary of the method: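 USP1/UAF1 complex (1nM) preincubated with compound 15 min at room temperature, then Ub-Rho substrate (150nM final) added. Fluorescence read kinetically at 480/540 nm, 6 reads every 60 seconds. Buffer: 50mM HEPES pH 7.8, 0.5mM EDTA, 0.1 mg/ml BSA, 1mM TCEP, 0.01% Tween-20.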

[13] = Primary qHTS for small molecule stabilizers of the endoplasmic reticulum resident proteome: Secreted ER Calcium Modulated Protein (SERCaMP) assay (AID 1508630; active = well fitted curve in the direction sought with a large enough effect; an effect the other way counts as inactive or inconclusive; also: % is scaled to controls: 0 for no effect and ±100 for the full control effect); details: SH-SY5Y GLuc-SERCaMP (Gaussia luciferase released on ER calcium loss) secretion, thapsigargin, luminescence; series mostly up to 38.4 µM
Summary of the method: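 GLuc-SERCaMP-expressing SH-SY5Y cells, pretreated 16 h with compound, are challenged with thapsigargin to empty ER calcium stores; after 4 h, coelenterazine is added directly to the medium and luminescence is imaged.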

[14] = target: Cytochrome P450 1A2 (Homo sapiens) (UniProt P05177); assay: p450-cyp1a2 (AID 410; calls by dose curve; also: potency is read from the fitted curve at half-maximal effect); details: recombinant CYP1A2, luciferin-ME demethylation, luminescence; series mostly up to 57 µM
Sequence of Cytochrome P450 1A2 (Homo sapiens) (P05177 whole entry, looked up): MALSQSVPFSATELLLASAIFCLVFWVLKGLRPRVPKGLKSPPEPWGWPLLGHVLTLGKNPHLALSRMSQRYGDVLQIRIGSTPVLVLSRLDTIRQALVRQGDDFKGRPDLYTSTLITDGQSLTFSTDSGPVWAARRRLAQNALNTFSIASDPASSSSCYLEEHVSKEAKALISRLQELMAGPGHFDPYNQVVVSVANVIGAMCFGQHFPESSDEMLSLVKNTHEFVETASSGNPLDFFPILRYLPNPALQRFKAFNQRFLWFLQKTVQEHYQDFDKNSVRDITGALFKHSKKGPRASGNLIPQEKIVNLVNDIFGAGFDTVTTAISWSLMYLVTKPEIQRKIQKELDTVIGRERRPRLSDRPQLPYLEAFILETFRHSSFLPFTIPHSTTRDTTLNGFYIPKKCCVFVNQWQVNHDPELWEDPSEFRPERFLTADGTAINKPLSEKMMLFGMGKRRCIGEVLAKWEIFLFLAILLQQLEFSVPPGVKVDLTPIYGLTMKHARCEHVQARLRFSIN
Summary of the method: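 Inhibition was calculated relative to 57 uM furafylline (full inhibition). The reaction used human CYP1A2 at 20nM with Luciferin-ME at its Km, 100uM, driven by an NADPH-regenerating system for 60 min at room temperature.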

[15] = Confirmation and Secondary Assay for Modulators of Hemoglobin Beta Chain Splicing at IVS2 654 locus (AID 910; active = well fitted curve in the direction sought with a large enough effect; an effect the other way counts as inactive or inconclusive;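 also: per-well total GFP intensity by laser scanning cytometry after 2-day treatment; % of control where 0% means no effect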); details: HeLa EGFP-654 splicing reporter, GFP fluorescence, 48 h; series mostly up to 38.3 µM
Summary of the method: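 HeLa cells stably carrying EGFP interrupted by mutant beta-globin IVS2-654 intron (CMV-driven) were treated with compound for 2 days at 37C; corrected splicing was scored as total peak GFP intensity per well (488 nm excitation, 500-520 nm emission).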

[16] = target: Cytochrome P450 2D6 (Homo sapiens) (UniProt P10635); assay: qHTS Assay for Inhibitors and Substrates of Cytochrome P450 2D6 (AID 891; active = well fitted curve in the direction sought with a large enough effect; an effect the other way counts as inactive or inconclusive; also: potency is read from the fitted curve at half-maximal effect; nearly all actives have a fitted effect of over 60% in size); details: recombinant CYP2D6, luciferin-ME EGE luminescence; series mostly up to 57.1 µM
Sequence of Cytochrome P450 2D6 (Homo sapiens) (P10635 whole entry, looked up): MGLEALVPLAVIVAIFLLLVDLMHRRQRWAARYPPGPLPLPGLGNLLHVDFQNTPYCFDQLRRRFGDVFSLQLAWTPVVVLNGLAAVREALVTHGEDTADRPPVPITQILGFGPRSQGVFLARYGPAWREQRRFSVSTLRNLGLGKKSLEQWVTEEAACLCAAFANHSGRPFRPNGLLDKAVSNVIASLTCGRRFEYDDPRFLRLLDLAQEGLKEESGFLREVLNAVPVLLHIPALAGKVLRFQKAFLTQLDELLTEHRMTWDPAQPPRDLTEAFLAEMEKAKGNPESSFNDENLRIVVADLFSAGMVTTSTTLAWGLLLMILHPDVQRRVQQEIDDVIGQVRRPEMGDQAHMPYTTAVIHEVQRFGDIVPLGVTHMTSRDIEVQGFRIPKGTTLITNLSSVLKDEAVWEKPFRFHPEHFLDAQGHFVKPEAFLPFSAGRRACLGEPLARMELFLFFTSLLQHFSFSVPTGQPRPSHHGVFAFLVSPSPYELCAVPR
Summary of the method: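 Human CYP2D6 (5 nM) with 30 uM Luciferin-ME EGE (at Km) in 100 mM KPO4, compound preincubated 10 min, then NADPH regeneration system for 60 min at room temperature. Luciferin read by luminescence; normalized to 1.43 uM quinidine.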

[17] = target: Cytochrome P450 2C19 (Homo sapiens) (UniProt P33261); assay: qHTS Assay for Inhibitors and Substrates of Cytochrome P450 2C19 (AID 899; active = well fitted curve in the direction sought with a large enough effect; an effect the other way counts as inactive or inconclusive; also: potency is read from the fitted curve at half-maximal effect; nearly all actives have a fitted effect of over 60% in size); details: recombinant CYP2C19, luciferin-H EGE luminescence; series mostly up to 57.1 µM
Sequence of Cytochrome P450 2C19 (Homo sapiens) (P33261 whole entry, looked up): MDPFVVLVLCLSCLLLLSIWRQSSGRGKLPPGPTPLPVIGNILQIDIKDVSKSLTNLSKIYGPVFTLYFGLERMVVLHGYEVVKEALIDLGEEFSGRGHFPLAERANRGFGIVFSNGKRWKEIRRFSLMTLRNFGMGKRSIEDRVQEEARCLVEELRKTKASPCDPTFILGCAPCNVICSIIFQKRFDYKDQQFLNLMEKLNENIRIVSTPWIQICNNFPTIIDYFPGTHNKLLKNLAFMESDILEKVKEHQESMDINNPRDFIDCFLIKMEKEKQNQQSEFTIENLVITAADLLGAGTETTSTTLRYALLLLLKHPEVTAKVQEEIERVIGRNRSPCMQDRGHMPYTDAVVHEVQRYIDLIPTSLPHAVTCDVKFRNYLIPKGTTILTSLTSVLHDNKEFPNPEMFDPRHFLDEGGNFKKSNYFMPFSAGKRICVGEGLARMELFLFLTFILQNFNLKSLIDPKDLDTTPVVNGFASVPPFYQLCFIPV
Summary of the method: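 Human CYP2C19 (5nM) with Luciferin-H EGE at 10uM (its KM) in 50mM KPO4 was preincubated with compound for 10 min at 37C. NADPH regeneration started a 60 min 37C reaction. Luciferin was read by luminescence, normalized to 57uM ketoconazole.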

[18] = Confirmation and Secondary Assay for Modulators of Hemoglobin Beta Chain Splicing at IVS2 705 locus (AID 930; active = well fitted curve in the direction sought with a large enough effect; an effect the other way counts as inactive or inconclusive;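 also: HeLa cells stably expressing the EGFP-705 splicing reporter; GFP fluorescence per well restored by corrected splicing of the IVS2-705 intron in EGFP; % of control where 0% means no effect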); details: HeLa EGFP-705 splicing reporter, GFP fluorescence, 48 h; series mostly up to 38.3 µM
Summary of the method: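 First, HeLa EGFP-705 cells are seeded at 500/well in Optimem with 2% FCS and left overnight. Next, compound or DMSO is added for 2 days. Finally wells are laser-scanned and total peak GFP intensity scored.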

CS(=O)(=O)Nc1cccc(-c2cncnc2-n2ccnc2)c1
active: Potency [9] 7.94 µM
inactive: Potency [1] > 11.4 µM | activity change, negative = inhibition [2] 7.32% | activity change, negative = inhibition [3] 14.5% | activity, negative = inhibition [4] 14.6% | Potency [5] > 46 µM | Potency [6] > 46 µM | Potency [7] | Potency [8] | Potency [10] | Potency [11] | Potency [12] | outcome [13]

CC(=O)NCCNc1ncnc2ccc(-c3ccc(C(=O)N(C)C)cc3)cc12
active: Potency [14] 25.1 µM
inactive: Potency [1] > 11.4 µM | activity change, negative = inhibition [2] -14.6% | activity change, negative = inhibition [3] -1.21% | activity, negative = inhibition [4] -0.482% | Potency [5] > 46 µM | Potency [6] > 46 µM | Potency [7] | Potency [8] | Potency [15] | Potency [12] | outcome [13]

c1ncc(-c2ccc3c(c2)OCO3)c(NCCc2cnc[nH]2)n1
active: Potency [14] 0.398 µM | Potency [9] 0.794 µM | Potency [16] 2.51 µM | Potency [17] 39.8 nM
inactive: Potency [1] > 11.4 µM | activity change, negative = inhibition [2] -17.2% | activity change, negative = inhibition [3] 1.1% | activity, negative = inhibition [4] -11.2% | Potency [5] > 46 µM | Potency [6] > 46 µM | Potency [7] | Potency [8] | Potency [10] | Potency [15] | outcome [18] | Potency [12] | outcome [13]

O=c1c(-c2ccccc2)nc2cncnc2n1C1CC1
inactive: Potency [1] > 11.4 µM | activity change, negative = inhibition [2] -14.9% | activity change, negative = inhibition [3] 6.76% | activity, negative = inhibition [4] 8.37% | Potency [5] > 9.22 µM | Potency [6] > 46 µM | Potency [7] | outcome [13]
active: Potency [14] 2 µM

c1cncc(-c2ccc3ncnc(N4CCNCC4)c3c2)c1
active: Potency [14] 1.26 µM
inactive: Potency [1] > 11.4 µM | activity change, negative = inhibition [2] 8.97% | activity change, negative = inhibition [3] 26.4% | activity, negative = inhibition [4] 0.928% | Potency [5] > 46 µM | Potency [6] > 46 µM | Potency [7] | Potency [8] | Potency [10] | Potency [15] | outcome [18] | Potency [12] | outcome [13]

Cn1c(=O)c(-c2cccc(Cl)c2)nc2cncnc21
inactive: Potency [1] > 11.4 µM | activity change, negative = inhibition [2] -7.56% | activity change, negative = inhibition [3] -2.65% | activity, negative = inhibition [4] -10.2% | Potency [5] > 9.22 µM | Potency [6] > 46 µM | Potency [7] | Potency [8] | outcome [13]
active: Potency [14] 0.501 µM
